Screening data as filed in PubChem BioAssay.
Tb PYK inh: qHTS of Trypanosoma Brucei Inhibitors | pyruvate kinase (Trypanosoma brucei), Q57TT1 | TbPYK enzyme, Kinase-Glo Plus ATP luminescence, 45 min | Potency, µM (series often up to 76.8 µM), usual class: inhibitors | 410,000 compounds, 0.12% hits | AID 624173, 2012; also: nearly all actives have a fitted effect of over 50% in size
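Glycolytic pyruvate kinase of T. brucei was incubated with substrate, test compound and 130 uM ADP for 45 minutes at room temperature. Luminescent Kinase-Glo Plus signal was measured after 10 minutes.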
Giardia FBPA inh: qHTS Assay for Inhibitors of Fructose-1,6-bisphosphate Aldolase from Giardia Lamblia; Potency, µM (series often up to 59.6 µM), actives largely listed as inhibitors; A8B2U2; 290,000 compounds, 0.71% hits; purified Giardia FBPA; also: nearly all actives have a fitted effect of over 55% in size
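40 nM FBPA preincubated 10 min at RT with compound (up to 57.5 uM final), then substrate plus GAPDH/TPI/NAD/arsenate coupling and diaphorase/resazurin added. Fluorescence read after 20 min at RT, 525/598 nm.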
Shiga inhibitor: A qHTS for Small Molecule Inhibitors of Shiga Toxin. Vero cells, Shiga toxin protein synthesis inhibition reporter. inhibition, % at 38.7 µM. 290,000 compounds, 9.2% hits; in the data active = inhibition mostly above about 28%, no sharp cut-off; inactive = mostly below about 43%
CHX counter: Cycloheximide Counterscreen for Small Molecule Inhibitors of Shiga Toxin; max response, %; cell reporter, cycloheximide protein synthesis inhibition counterscreen; 300,000 compounds, 12% hits; in the data active = max response mostly above about 13%, no sharp cut-off; inactive = mostly below about 14%; also: read at 38.3 µM for the half of the compounds with a filed dose
LmPK inhibitor: qHTS Assay for Inhibitors of Leishmania Mexicana Pyruvate Kinase (LmPK); Q27686; purified LmPK, Kinase-Glo ATP luminescence, 1 h; Potency, µM (series often up to 57.5 µM), actives largely listed as inhibitors; 290,000 compounds, 0.37% hits; AID 1721, 2009
Target sequence (Q27686 whole entry, looked up): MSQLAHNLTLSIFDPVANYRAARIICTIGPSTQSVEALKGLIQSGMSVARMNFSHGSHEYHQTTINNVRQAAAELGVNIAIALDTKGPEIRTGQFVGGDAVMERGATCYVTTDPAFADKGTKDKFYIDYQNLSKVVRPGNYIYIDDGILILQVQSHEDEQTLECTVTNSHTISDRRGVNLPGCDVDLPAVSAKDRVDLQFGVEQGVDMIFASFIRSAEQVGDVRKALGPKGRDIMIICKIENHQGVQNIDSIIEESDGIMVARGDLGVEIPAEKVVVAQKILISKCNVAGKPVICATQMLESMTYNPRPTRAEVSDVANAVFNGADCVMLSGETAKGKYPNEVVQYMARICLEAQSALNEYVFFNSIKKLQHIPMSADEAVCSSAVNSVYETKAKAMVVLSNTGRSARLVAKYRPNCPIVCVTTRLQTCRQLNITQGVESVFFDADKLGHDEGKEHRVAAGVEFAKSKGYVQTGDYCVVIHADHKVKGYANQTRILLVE
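Kinase-Glo luminescence read after 1 h RT reaction of 0.1 nM LmPK with 0.5 mM PEP and 0.1 mM ADP. Activity scaled between uninhibited and enzyme-free controls.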
Sm TGR block: qHTS Assay for the Inhibitors of Schistosoma Mansoni Peroxiredoxins. purified TGR, DTNB reduction, TNB absorbance 405 nm. Potency, µM (highest dose often 114 µM), usual class: inhibitors. 360,000 compounds, 3% hits. AID 485364, 2010; also: nearly all actives have a fitted effect of over 60% in size
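Kinetic colorimetric format: TGR-catalysed, NADPH-driven DTNB reduction monitored via TNB absorbance. Enzyme dispensed at 20 nM; compound exposure 15 min at room temperature before reaction start.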
A number is an active result; n = inactive; u = inconclusive; x = no result given; [ ] = dose if it differs, or a comment. Many of the other results were omitted from the sample, so hits are more common in it than they were. Unless noted, calls follow the shape of the dose curve; as a rule, active = well fitted curve in the direction sought with a large enough effect; inconclusive = small, poorly fitted or top-dose-only effect, or another doubt; inactive = no such curve, though single readings can be large; an effect the other way counts as inactive or inconclusive.

SMILES | Tb PYK inh | Giardia FBPA inh | Shiga inhibitor | CHX counter | LmPK inhibitor | Sm TGR block
CN(C)CCCNC(=S)Nc1ccc(Oc2ccccc2)cc1 | n | n | n | 26 | n | n
CCNC(=S)N/N=C/c1cccc(C)c1 | n | n | 56 | 37 | n | n
CCOC(=O)[C@]12CCC=C1N(Cc1ccccc1)C(=O)[C@H](CC(=O)NCc1ccccc1)C2 | n | x | x | x | x | x
O=C(O)c1cc(NN=C2c3ccccc3-c3ccccc32)ccc1Cl | n | n | n | n | n | u
CC[C@H](/C=C/[C@@H](C)[C@H]1CC[C@H]2C3CC=C4C[C@@H](O)CC[C@]4(C)C3CC[C@]12C)C(C)C (stereo partly drawn) | x | n | x | x | x | x
CCn1cnc2cc(NCc3cccs3)ccc21 | n | n | 188 | 31 | n | n
O=C(NCc1ccccc1)c1cccc(COc2ccc(Cl)cc2)c1 | n | n | 200 | 130 | n | n
COC(=O)\C(C(C)=O)=C(/C=C/C=C/C=C/N(C)C)N(C)C | n | n | n | n | n | 35µM
Fc1cccc(NC(=S)NCCc2ccccc2)c1 | n | n | 96.3 | 45.4 | n | n
COc1nc(C)cnc1NS(=O)(=O)c1cccnc1-c1ccc(-c2nnco2)cc1 | n | x | x | x | x | x
Cc1ccc(-c2ccc(SCC(=O)Nc3nonc3C)nn2)cc1 | n | n | 42 | 27 | n | n
CCCC(=O)NCc1nc2ccccc2n1C | n | n | n | n | n | n
CC1=C(c2ccc(C)c(C)c2)S(=O)(=O)N=C1N1CCC(C(=O)NC(C)c2ccccc2)CC1 (stereo not drawn) | n | x | x | x | x | n
O=C(NCCc1nc2ccccc2n1Cc1ccccc1F)c1ccc(F)cc1 | n | x | n | n | x | n
O=C(C1CCCN(S(=O)(=O)c2cccc3nsnc23)C1)N1CCN(c2cccc(Cl)c2)CC1 (stereo not drawn) | n | x | x | x | x | n
COc1cccc(C(c2sc3nc(C)nn3c2O)N2CCN(c3ccccc3F)CC2)c1 (stereo not drawn) | n | n | n | n | n | n
C=CCOC(=O)c1c(C)nc2cc3c(cc2c1C)OCO3 | n | n | 69 | 29 | n | n
Cc1cc(C(=O)Nc2ccc(Cl)cc2)c2c(C)nn(-c3ccccc3)c2n1 | n | x | x | x | x | n
O=c1c2cc(Br)ccc2[nH]c(=S)n1Cc1ccccn1 | n | n | n | 24 | n | n
CCn1c2ccccc2c2cc(/C(C)=N/O)ccc21 | n | n | n | n | n | n
Oc1cccc2ccc(N3CCOCC3)nc12 | n | n | n | 24.5 | n | n
CC(C)(C)c1csc(NNC(=O)c2ccc(Br)cc2)n1 | n | n | 94 | 40 | n[11.5 µM] | n
Cc1cccc(N2CCN(C(=O)c3ccccc3SCC(=O)N3CCCC3)CC2)c1C | n | x | x | x | x | n
CCc1c(C(C)S(=O)(=O)c2ccccc2)[nH]c(=O)n1CC (stereo not drawn) | n | n | n | n | n | 1µM
O=C(NNc1nc2c(F)cccc2s1)c1ccccc1 | n | n | n | n | n | n
SMILES | Tb PYK inh | Giardia FBPA inh | Shiga inhibitor | CHX counter | LmPK inhibitor | Sm TGR block
CCOC(=O)c1cnc2c(-c3ccccc3)cnn2c1C | n | n | 91 | 39 | n | n
COc1ccccc1NC(=O)CN1C(=O)CCSc2ccccc21 | n | x | x | x | x | n
C(=C\c1ccncc1)/c1ccccc1 | n | n | n | 36.0 | n | n
COc1ccccc1-c1oc2ccccc2c(=O)c1OC | x | n | x | x | x | x
Cn1ncc(Cl)c1C(=O)N/N=C/c1ccccn1 | n | u | n | 20 | n | n
Cc1ccc(NC2=NC(c3ccccc3)n3c(nc(C)cc3=O)N2)c(C)c1 (stereo not drawn) | n | n | n | n | n | 25.1µM
CC1CCCN(C(C(=O)NC2CCCCC2)c2cc3c(cc2[N+](=O)[O-])OCO3)C1 (stereo not drawn) | n | u | 108.4 | 53.0 | n | n
COc1ccc(C(=O)N/N=C(/C)c2cccc(NC(=O)C(F)(F)F)c2)cc1 | n | n | 73 | 37 | n | n
Cc1ccc(Nc2c(-c3ccc(C)o3)nc3cnccn23)cc1 | n | n | n | n | n | 10µM
Cc1ccc(/C=N/c2sc(Cc3ccccc3)c(C)c2C(N)=O)o1 | n | n | n | n | n | n
O=C(N/N=C/c1ccccc1Br)c1ccc(CSc2cccc3cccnc23)cc1 | x | n | n | 12.4 | n | n
O=C(Nc1ccc(Oc2ccccc2)nc1)C1CCCCN1Cc1cccc(O)c1 (stereo not drawn) | n | x | n | n | n | n
CN(C(=O)CSc1nnc(-c2ccccc2F)o1)C1CCCCC1 | n | x | x | x | x | n
C=C1c2cc(C)ccc2NC(=O)N1c1ccccc1 | n | n | n | n | n | n
CN(CCC1CCCCO1)C(=O)c1cc(COc2ccc(F)cc2F)on1 (stereo not drawn) | n | n | n | 21 | n | n
Cc1ccn2c(Nc3ccc4c(c3)OCO4)c(-c3ccccn3)nc2c1 | n | n | 39 | 77 | n | n
O=C(c1ccccc1)C1Oc2ccccc2C2CC(c3cccs3)=NN12 (stereo not drawn) | n | n | n | n | n | n
CCC1(C)Cc2nc3sc(C(=O)O)c(N)c3cc2CO1 (stereo not drawn) | n | u | n | n | n | n
COc1ccc(CNC(=O)Cc2cccs2)cc1OC | n | n | n | 28 | n | n
Cc1cnc(C)c(N2CCN(Cc3nc(-c4cccc(F)c4F)oc3C)CC2)n1 | n | n | n | n | n | 35µM
O=C(Nc1c(-c2ccccc2)nc2ncccn12)c1cc2ccccc2oc1=O | n | n | n | 35.7 | n | n
O=C(Nc1ccc2c(c1)Cc1ccccc1-2)c1ccco1 | n | n | 141.5 | 45.1 | n | n
COc1cccc(/C=N/NC(=O)CNC(=O)COc2cccc(C)c2)c1O | n | n | n | n | n | n
O=C(CN1CCNCC1)N1CCOCC1 | n | x | x | x | x | x
COc1ccc(-n2nc3cc(C)c(N)cc3n2)cc1Cl | n | u | 39 | 40 | n | n
CCCc1[nH]n(-c2ccc(F)cc2)c(=O)c1C=NCC1CCCO1 (stereo not drawn) | n | n | n | n | n | n
CC(=O)Nc1cccc(C(=O)N(Cc2ccccc2)Cc2ccccc2)c1 | n | n | n | n | n | n
